# Bioassay records (PubChem BioAssay)
# Hits are enriched below; roughly 2.4% of the tested compounds scored in any of these assays.
# ADAM17 inh: ADAM17 inhibitors, primary screen, biochemical, QFRET | Disintegrin and metalloproteinase domain-containing protein 17 (Homo sapiens), P78536 | inhibition, % at 6.95 µM | recombinant ADAM17, EDANS/DABCYL FRET peptide cleavage | actives 0.83% (n = 370,000);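 active means inhibition above the mean of compounds lying between control limits plus 3 SD, set per campaign, cut at about 8.5% in these data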;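 further: 0% = DMSO-only wells as the low control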
# NRP1-CendR mod: modulators of CendR peptide binding to NRP-1, primary screen, biochemical, fluorescence polarization, uHTS. AID 602438, 2012. Neuropilin-1 (Homo sapiens), O14786. inhibition, % at 25 µM. FAM-RPARPAR peptide binding to NRP-1. actives 0.85% (n = 360,000);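 active means inhibition or corrected inhibition above about 18%, plus a signal ratio from 0.5 to 1.5, limit read from the data, passing the limit was not always enough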
# ADAM10 inh: human ADAM10 inhibitors, primary screen, biochemical, QFRET, HTS; Disintegrin and metalloproteinase domain-containing protein 10 (Homo sapiens), O14672; recombinant ADAM10, EDANS/DABCYL FRET peptide cleavage, 3 h; inhibition, % at 7 µM; actives 0.62% (n = 370,000);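 active means inhibition above a per-campaign cutoff equal to the mean of compounds falling between control-based bounds plus 3 SD, cut at about 20% in these data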;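 further: 0% = DMSO wells while the 100% control is not disclosed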
# Target sequence (O14672 214-748 limits assumed): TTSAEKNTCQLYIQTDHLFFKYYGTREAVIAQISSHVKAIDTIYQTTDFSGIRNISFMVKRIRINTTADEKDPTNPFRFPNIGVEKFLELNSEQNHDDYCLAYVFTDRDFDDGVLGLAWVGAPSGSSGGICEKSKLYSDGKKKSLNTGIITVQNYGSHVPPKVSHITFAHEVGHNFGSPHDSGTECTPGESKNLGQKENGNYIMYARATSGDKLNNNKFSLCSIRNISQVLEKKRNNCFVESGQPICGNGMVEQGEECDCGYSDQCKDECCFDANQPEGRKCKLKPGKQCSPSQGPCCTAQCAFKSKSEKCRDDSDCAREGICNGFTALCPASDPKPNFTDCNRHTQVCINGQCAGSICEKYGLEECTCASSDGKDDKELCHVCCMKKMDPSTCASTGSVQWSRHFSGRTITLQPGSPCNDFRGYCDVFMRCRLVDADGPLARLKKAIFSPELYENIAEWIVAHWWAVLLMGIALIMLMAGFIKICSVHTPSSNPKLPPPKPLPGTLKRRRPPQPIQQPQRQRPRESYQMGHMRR
# A3A deaminase: APOBEC3A ssDNA deaminase inhibitors, primary screen, selectivity assay for APOBEC3G inhibitor project, biochemical, FAM/TAMRA oligo cleavage fluorescence; DNA dC->dU-editing enzyme APOBEC-3A (Homo sapiens), P31941; recombinant A3A, FAM/TAMRA ssDNA deamination fluorescence; inhibition, % at 20 µM; actives 0.41% (n = 330,000); AID 493011, 2011;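 active means at least 40% inhibition at 20 µM here, with at most 30% in a related deaminase screen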;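 further: plate controls were A3A with DMSO for no effect and wells lacking A3A enzyme for full effect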
# A3G deaminase: APOBEC3G DNA deaminase inhibitors, primary screen, biochemical, fluorescence, single-stranded DNA substrate, uHTS; DNA dC->dU-editing enzyme APOBEC-3G (Homo sapiens), Q9HC16; actives 0.28% (n = 330,000); recombinant A3G, ssDNA deamination FAM/TAMRA fluorescence; inhibition, % at 20 µM;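 active means inhibition of at least 40% at 20 µM, with no more than 30% in the related APOBEC3A deaminase screen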;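 further: plate controls were DMSO wells with A3G for no effect and wells lacking A3G enzyme for full effect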
# ADAM10 confirm: human ADAM10 inhibitors, confirmation, biochemical, QFRET, triplicate | inhibition, % at 6.95 µM | shares compounds with ADAM10 inh | ADAM10 QFRET peptide cleavage, EDANS fluorescence | actives 1% (n = 2,100);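 active means inhibition above about 20% chosen separately for each screening run, limit read from the data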;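 further: 0% = DMSO wells and 100% = marimastat wells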
# ADAM17 ctr: ADAM17 inhibitors, counter-screen for ADAM10 exosite inhibitor project, biochemical, QFRET, high throughput; shares compounds with ADAM10 inh; ADAM17 QFRET peptide cleavage, EDANS fluorescence; inhibition, % at 6.95 µM; actives 0.5% (n = 2,100); AID 743214, 2013;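 active means mean triplicate inhibition above the solvent-only control wells' mean plus 3 SD, cut at about 12% in these data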;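 further: 0% = DMSO wells and 100% = marimastat wells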
# * = called active by the depositor; . = not tested or not shown.
SMILES,ADAM17 inh,NRP1-CendR mod,ADAM10 inh,A3A deaminase,A3G deaminase,ADAM10 confirm,ADAM17 ctr
Nc1nc2c(ncn2[C@@H]2O[C@H](C(=O)NCC(c3ccccc3)c3ccccc3)[C@@H](O)[C@H]2O)c(=O)[nH]1,-2.9,.,-17.7,.,.,.,.
CCC(C)NC(=O)CC(C)C (centres undefined),-3.0,-10.0,0.1,-3.5,-5.4,.,.
CCCn1nc(NC(=O)c2ccccn2)c2cc3cc(C)ccc3nc21,-10.5,-11.0,-30.5,-1.7,-4.5,.,.
CNc1ccccc1/C(O)=C(\C#N)C(=O)NCc1cccc2ccccc12,-5.8,.,-17.4,.,.,.,.
COC(=O)C[C@H]1CC[C@@H]2[C@H](COc3ccc(NC(=O)NCc4ccccc4)cc3C(=O)N2C)O1,-7.2,.,-3.2,.,.,.,.
Cc1noc(C)c1S(=O)(=O)N1CCCc2nc(-c3ccc(F)cc3)ccc21,1.8,.,2.3,.,.,.,.
C[C@H](NC(=O)c1nc[nH]c1C(=O)N[C@@H](C)C(=O)OCc1ccccc1)C(=O)OCc1ccccc1,-0.8,2.7,4.4,0.2,-13.9,.,.
COc1cc(/C=N/NC(=S)NCc2ccccc2)ccc1OCC#N,3.8,-52.7,6.4,2.4,-2.6,.,.
CCN(c1ccccc1)S(=O)(=O)c1ccc(Cl)c(NC(=O)CSc2ncn[nH]2)c1,2.0,-8.2,22.7*,14.5,-7.0,3.0,3.1
Cc1ccc(CNC(=O)COC(=O)c2c(C)noc2C)cc1,-2.5,0.9,-1.9,-1.9,-3.0,.,.
COc1ccc(S[C@]2(C(=O)N3CCCC3)CC(=O)N[C@@H]2c2ccc(OC)cc2)cc1,-1.9,.,0.0,.,.,.,.
Nc1nc(N)c(-c2cccc(C(F)(F)F)c2)c(Cc2cccc(C(F)(F)F)c2)n1,14.6*,-0.1,36.5*,.,.,0.6,0.3
O=C(NCc1nc2ccccc2[nH]1)C1=C[C@H](c2coc3ccccc3c2=O)C[C@H](OCc2ccc(CO)cc2)O1,5.5,13.0,24.1*,-1.5,-11.2,3.2,1.1
COc1ccc(S(=O)(=O)NCc2ccccn2)cc1Br,4.9,-2.7,22.7*,-3.6,4.7,-1.6,0.3
Cc1c(CN2CCCC(CO)(Cc3cccc(Cl)c3)C2)cnn1C (centres undefined),-3.1,1.0,9.5,-0.4,-1.8,.,.
Oc1ccc(Cl)cc1Sc1cc(Cl)ccc1O,6.3,2.1,25.5*,.,.,8.4,1.9
COc1ccccc1NC(=O)Cc1csc(NC(=S)Nc2ccccc2)n1,3.4,-7.7,20.6*,-0.3,-1.7,6.4,1.8
Cc1ccc(C(c2cc(Br)ccc2O)N2CCSCC2)cc1 (centres undefined),6.4,11.9,24.9*,-2.0,-4.0,1.4,0.2
Cc1nn(CCCC(=O)Nc2cc(Oc3ccc(F)cc3)cc([N+](=O)[O-])c2)c(C)c1[N+](=O)[O-],6.2,-7.4,26.3*,-1.6,-0.9,5.3,1.9
Cc1ccc(S(=O)(=O)NC2c3cccc4cccc(c34)C2Sc2nc(C)cc(C)n2)cc1 (centres undefined),7.1,9.3,20.0*,-3.3,-7.0,7.5,2.4
COC(=O)C1CN(Cc2cn(Cc3ccc(F)cc3)nn2)CCS(=O)(=O)N1Cc1ccccc1 (centres undefined),-1.5,.,1.9,.,.,.,.
COc1ccccc1C(=O)NCCCNC(=O)c1cnccn1,-5.9,17.1,-1.5,-5.4,-12.7,.,.
CSc1ccc(S(=O)(=O)NCc2ccc(Cl)cc2Cl)cc1,2.2,4.7,20.4*,-7.1,-8.4,2.1,0.3
CCOc1ccc(-c2nc(=S)[nH][nH]2)cc1,-8.3,6.3,-9.7,-7.3,29.9,.,.
Cc1ccccc1Nc1nc(Nc2ccccc2C)nc(SC2=NCCS2)n1,7.0,-19.1,19.8*,0.0,-10.2,5.7,1.6
SMILES,ADAM17 inh,NRP1-CendR mod,ADAM10 inh,A3A deaminase,A3G deaminase,ADAM10 confirm,ADAM17 ctr
NC(=O)[C@H]1CC2(CC(c3cccc(NC(=O)CC(c4ccccc4)c4ccccc4)c3)=NO2)CN1C(=O)c1ccccc1C(=O)c1ccccc1 (some centres undefined),8.5,-9.9,20.2*,-3.6,-3.2,8.1,2.8
CC(=O)Nc1ccc(-c2ccnc3c2CC(C)(C(=O)Nc2ccc(Cl)c(C(F)(F)F)c2)O3)cc1 (centres undefined),5.4,0.5,20.1*,.,.,8.8,3.1
O=C(COC(=O)CCSc1ccccc1Cl)Nc1ccc(F)cc1F,7.5,-16.3,22.6*,1.7,1.0,2.4,0.7
CCc1ccc(OCC(=O)Nc2ccc(S(=O)(=O)N3CCCC3)cc2)c(Br)c1,-0.8,9.9,2.2,1.2,0.7,.,.
COCCn1c(SCC(=O)N2CCCC2)nc2c(c1=O)SCC2,7.3,11.0,21.0*,.,.,5.8,1.5
CCOc1ccc(OCCC(=O)OCC(=O)c2c(N)n(CC(C)C)c(=O)n(C)c2=O)cc1,1.1,-1.5,-2.8,.,.,.,.
O=S(=O)(c1ccc(Br)cc1Cl)N1CCN(CCO)CC1,-1.8,3.5,2.7,-4.9,-5.4,.,.
NC(=O)[C@@H]1CC2(CC(c3cccc(NC(=O)CC(c4ccccc4)c4ccccc4)c3)=NO2)CN1C(=O)COc1ccc(Cl)cc1 (some centres undefined),8.0,3.6,22.6*,1.0,-8.2,13.7,4.5
S=c1[nH]nc(CSc2nc3ccccc3s2)o1,6.2,5.8,25.2*,-2.9,25.8,-2.8,-0.2
CN(C)CCN(Cc1ccc(Cl)cc1)c1ccccn1,6.8,-9.0,2.4,1.0,-5.7,.,.
CC(Oc1cccc(Cl)c1)C(=O)Nc1ccccc1C(=O)N1CCCCC1 (centres undefined),-4.7,-2.4,-11.6,0.3,-6.2,.,.
Cc1onc(-c2ccccc2Cl)c1C(=O)Nc1nnc(Cc2ccc(Cl)cc2)s1,7.7,15.2,23.4*,2.4,-2.7,4.7,0.6
NS(=O)(=O)c1ccc(OCCCN2CCC(C(O)(c3ccccc3)c3ccccc3)CC2)cc1,-4.0,.,-9.5,.,.,.,.
CCCCC[C@@H](C)N1C[C@@H](COCc2ccccc2)Oc2cc(N3CC[C@@H](O)C3)ccc2S1(=O)=O,5.5,11.5,20.5*,.,.,6.2,3.0
O=C(CN(C(=O)CNC(=O)c1ccco1)c1ccc2c(c1)OCO2)NC1CCCCC1,-3.5,9.6,3.2,-0.4,-0.9,.,.
CC(=O)N1CCC(C(=O)N2CCN(S(=O)(=O)c3ccc(F)cc3)CC2)CC1,0.2,9.7,0.1,0.4,0.4,.,.
Cc1ccc(S(=O)(=O)c2ccc(NC(=O)c3c(F)cccc3F)cc2)cc1,7.1,7.0,23.9*,-1.6,-8.5,0.2,0.8
